In PubChem BioAssay (NCATS) one finds Potency data, which are given here for 13 compounds.

Test [1] is described as follows: Quantitative High-Throughput drug screen in 47 multiple myeloma cell lines against the NCATS MIPE library collection: ARD_JJKsccE7 cell viability assay (AID 1918929). An outline of the steps: (§1)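 Myeloma cells (500 per well) were exposed to MIPE 4.0 compounds by pin transfer and incubated 48 hours at 37C, 5% CO2. Viability was read as ATP by CellTiter-Glo luminescence, normalised to DMSO (100%) and media-only (0%) wells.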

Test [2] can be described thus: Quantitative High-Throughput drug screen in 47 multiple myeloma cell lines against the NCATS MIPE library collection: Karpas620_DSMZ cell viability assay (AID 1918959). Further: nearly all actives have a fitted effect of over 30% in size. An outline of the steps: (§2)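 Relative luminescence from CellTiter-Glo served as the viability signal, referenced to DMSO-treated (100%) and cell-free medium (0%) controls. Treatment lasted 48 hours at 37C with 500 cells per well.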

A short description of test [3]: Quantitative High-Throughput drug screen in 47 multiple myeloma cell lines against the NCATS MIPE library collection: KMM1_JCRB cell viability assay (AID 1918960). Further: nearly all actives have a fitted effect of over 30% in size. Summed up: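 Viability screen: myeloma cells (500/well) incubated 48 h at 37 °C, humidified 5% CO2, with pinned library compounds; CellTiter-Glo added, luminescence read; DMSO wells set 100%, medium-only wells 0%.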

Test [4] in a line: Quantitative High-Throughput drug screen in 47 multiple myeloma cell lines against the NCATS MIPE library collection: Karpas417_ECACC cell viability assay (AID 1918961). To be noted: Karpas417 myeloma viability, CellTiter-Glo ATP luminescence, 48 h; viability (% of DMSO): at 45.8 µM (top of the series). An outline of the steps: as §2
(In ATP-based viability assays light output follows the ATP content of the culture.)

The nature of test [5]: Quantitative High-Throughput drug screen in 47 multiple myeloma cell lines against the NCATS MIPE library collection: KHM11_PLB cell viability assay (AID 1918962). Further: nearly all actives have a fitted effect of over 35% in size. Summed up:
as §2

A short description of test [6]: Quantitative High-Throughput drug screen in 47 multiple myeloma cell lines against the NCATS MIPE library collection: JIM3_ECACC cell viability assay (AID 1918963; further: nearly all actives have a fitted effect of over 35% in size). An outline of the steps:
as §2

Test [7] in a line: Quantitative High-Throughput drug screen in 47 multiple myeloma cell lines against the NCATS MIPE library collection: JIM1_ECACC cell viability assay (AID 1918964). An outline of the steps:
as §1

Test [8] in a line: Quantitative High-Throughput drug screen in 47 multiple myeloma cell lines against the NCATS MIPE library collection: INA6_PLB cell viability assay (AID 1918965; further: nearly all actives have a fitted effect of over 55% in size). Summed up: as §2
Test [9] in a line: Quantitative High-Throughput drug screen in 47 multiple myeloma cell lines against the NCATS MIPE library collection: JJN3_DSMZ cell viability assay (AID 1918966; further: nearly all actives have a fitted effect of over 50% in size). An outline of the steps: as §1
A short description of test [10]: Quantitative High-Throughput drug screen in 47 multiple myeloma cell lines against the NCATS MIPE library collection: H1112_PLB cell viability assay (AID 1918967; further: nearly all actives have a fitted effect of over 30% in size). Summed up: as §1
Test [11] is described as follows: Quantitative High-Throughput drug screen in 47 multiple myeloma cell lines against the NCATS MIPE library collection: Karpas25_ECACC cell viability assay (AID 1918968; further: nearly all actives have a fitted effect of over 35% in size). An outline of the steps:
as §1

Test [12] in a line: Quantitative High-Throughput drug screen in 47 multiple myeloma cell lines against the NCATS MIPE library collection: KMS27_JCRB cell viability assay (AID 1918970). Further: nearly all actives have a fitted effect of over 30% in size. An outline of the steps:
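Luminescent ATP read-out (CellTiter-Glo, 5 min at room temperature) after 48 h compound exposure of 500 KMS27_JCRB cells per well; DMSO wells define full viability and media-only wells zero.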

Test [13] can be described thus: Quantitative High-Throughput drug screen in 47 multiple myeloma cell lines against the NCATS MIPE library collection: KMS12BM_JCRB cell viability assay (AID 1918971). Further: nearly all actives have a fitted effect of over 35% in size. Summed up:
(§3)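 Steps: seed 500 cells per well; pin-transfer MIPE 4.0 library; incubate 48 h at 37C, 5% CO2, humidified; add CellTiter-Glo, 5 min room temperature; read luminescence.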

Test [14] can be described thus: Quantitative High-Throughput drug screen in 47 multiple myeloma cell lines against the NCATS MIPE library collection: KMS12PE_JCRB cell viability assay (AID 1918972). Further: nearly all actives have a fitted effect of over 30% in size. Summed up: as §2
The nature of test [15]: Quantitative High-Throughput drug screen in 47 multiple myeloma cell lines against the NCATS MIPE library collection: KMS20_JCRB cell viability assay (AID 1918973). Further: nearly all actives have a fitted effect of over 45% in size. Summed up: as §1
A short description of test [16]: Quantitative High-Throughput drug screen in 47 multiple myeloma cell lines against the NCATS MIPE library collection: KMS26_JCRB cell viability assay (AID 1918975). Further: nearly all actives have a fitted effect of over 45% in size. Summed up:
as §3

Test [17] can be described thus: Quantitative High-Throughput drug screen in 47 multiple myeloma cell lines against the NCATS MIPE library collection: MOLP8_DSMZ cell viability assay (AID 1918977). Further: nearly all actives have a fitted effect of over 45% in size. An outline of the steps: (§4)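 Readout: median RLU from CellTiter-Glo after 5 min at room temperature. Preceding step was 48 h drug treatment of 500 cells/well at 37 °C, 5% CO2, with DMSO-only and media-only control wells.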

A short description of test [18]: Quantitative High-Throughput drug screen in 47 multiple myeloma cell lines against the NCATS MIPE library collection: NCIH929_DSMZ cell viability assay (AID 1918978). Further: nearly all actives have a fitted effect of over 35% in size. Summed up:
as §4

Test [19] in a line: Quantitative High-Throughput drug screen in 47 multiple myeloma cell lines against the NCATS MIPE library collection: MMM1_PLB cell viability assay (AID 1918976). Further: nearly all actives have a fitted effect of over 35% in size. Summed up: as §4
The nature of test [20]: Quantitative High-Throughput drug screen in 47 multiple myeloma cell lines against the NCATS MIPE library collection: KMS21BM_JCRB cell viability assay (AID 1918974). To be noted: ATP luminescence, 48 h; viability: at 45.8 µM (top of the series) unless noted. An outline of the steps: as §1

Results filed as inconclusive are left out. Calls of active or inactive are those of the source. The call rests on the fitted dose curve; in most records, active means well fitted curve in the direction sought with a large enough effect; inconclusive means small, poorly fitted or top-dose-only effect, or another doubt; inactive means no such curve, though single readings can be large; an effect the other way counts as inactive or inconclusive.
Potency means the concentration at half of the fitted maximal effect.

As to `CCc1ccc(OCc2ccccc2C(=O)Nc2ccc3nc(C)cc(N)c3c2)cc1`, the Potency is 2.64 µM (active) in test [1]; 1.05 µM (active) in test [2]; 2.64 µM (active) in test [3]; 1.87 µM (active) in test [4]; 2.35 µM (active) in [5]; 2.64 µM (active) in test [6]. In addition, the Potency in [7] was 2.64 µM (active); in test [8], 2.64 µM (active); in [9], 6.62 µM (active); in [10], 2.96 µM (active); in test [11] it was 1.32 µM (active); in test [12], 1.87 µM (active). The Potency in test [13] is 7.43 µM (active); in test [14], 0.935 µM (active); in [15], 0.59 µM (active); in test [16], 6.62 µM (active); in test [17] it was 7.43 µM (active); in [18] it was 1.05 µM (active).
As for `CN(C)Cc1ccc(-c2nc3cccc4c3n2CCNC4=O)cc1`, the Potency in test [1] is 29.6 µM (active); in test [2] it was 23.5 µM (active); in test [3], 18.7 µM (active); in [4] it was 14.8 µM (active); in test [5] it was 11.8 µM (active); in [6], 20.9 µM (active). In addition, the Potency in test [7] is 11.8 µM (active); in test [8], 16.6 µM (active); in [10] it was 20.9 µM (active); in test [11], 23.5 µM (active); in test [12], 20.9 µM (active); in test [17] it was 13.2 µM (active). Besides, in [18], the Potency was 18.7 µM (active).
As to `Cc1c(O)cccc1C(=O)N[C@@H](CSc1ccccc1)[C@H](O)CN1C[C@H]2CCCC[C@@H]2C[C@@H]1C(=O)NC(C)(C)C`, the Potency in [1] was 16.6 µM (active); in test [2] it was 14.8 µM (active); in [3] it was 18.7 µM (active); in [4], 14.8 µM (active); in test [5], 18.7 µM (active); in test [6], 20.9 µM (active). In addition, the Potency in test [7] was 9.35 µM (active); in [8] it was 23.5 µM (active); in [12], 16.6 µM (active); in test [14] it was 10.5 µM (active); in test [16], 29.6 µM (active); in test [19] it was 20.9 µM (active). In addition, the results for the Potency in test [17] and in test [18] were 16.6 µM (active) and 23.5 µM (active), respectively.
Turning to `CCn1cc(C(=O)O)c(=O)c2ccc(C)nc21`, the Potency entry in test [1], in test [2], in test [3], in test [6], in test [7] and in [10] was “inactive” each time. In addition, the Potency result in [11], in test [12], in test [14], in test [17] and in test [18] was “inactive” throughout.
For the compound `Cc1nc(N)sc1-c1ccnc(Nc2ccc(N3CCOCC3)cc2)n1`, the Potency in [1] is 5.26 µM (active); in test [2] it was 20.9 µM (active); in test [3], 4.69 µM (active); in [5], 6.62 µM (active); in test [6] it was 14.8 µM (active); in test [8] it was 1.48 µM (active). For the same compound, the Potency was 16.6 µM (active) in test [10]; 6.62 µM (active) in test [12]; 14.8 µM (active) in [13]; 2.64 µM (active) in [14]; 7.43 µM (active) in [15]; 7.43 µM (active) in test [17]. The Potency in test [18] was 7.43 µM (active).
For the compound `O=C(Nc1cc(Cl)cc2c1[nH]c1cnccc12)c1cccnc1`, the Potency result in test [1], in test [2], in test [6], in test [12] and in [14] was “inactive” in each case. For the same compound, the Potency is 6.62 µM (active) in test [3]; 16.6 µM (active) in test [8]; 1.48 µM (active) in test [10]; 5.9 µM (active) in [11]; 18.7 µM (active) in test [13]; 18.7 µM (active) in test [16]. Besides, in test [18], the Potency was 1.87 µM (active).
For `CC(C)(C)c1cc(C(=O)O)c(NC(=O)Nc2ccc3[nH]ncc3c2)s1`, the Potency entry in test [1], in test [2], in test [3], in test [5], in [7] and in [8] was “inactive” in each case. Also, the Potency result in test [10], in [12] and in [16] was “inactive” throughout.
As to `CC(C)OC(=O)CCCC=CC[C@@H]1[C@H](C=C[C@@H](O)COc2cccc(C(F)(F)F)c2)[C@H](O)C[C@@H]1O`, the Potency result in test [1], in test [2], in test [3], in [7] and in test [14] was “inactive” throughout. Besides, the Potency in [5] was 23.5 µM (active); in test [6], 20.9 µM (active); in test [8], 11.8 µM (active); in test [10], 18.7 µM (active); in test [11], 16.6 µM (active); in test [19] it was 14.8 µM (active). Moreover, the Potency was 26.4 µM (active) in test [17] and 18.7 µM (active) in test [18].
For `CC(C)(Cc1ccc2ccccc2c1)NC[C@@H](O)COc1cccc(Cl)c1C#N`, the Potency result in test [1], in test [2], in test [3], in [6], in test [8] and in test [10] was “inactive” throughout. Further, the Potency result in [11], in [12], in [13], in test [14], in [16] and in test [18] was “inactive” each time. In addition, the Potency in test [9] is 5.9 µM (active).
Consider `C=C1C(=O)OC2C=C(C)CCC=C(C)CCC12` (stereo unspecified), for which the Potency is 23.5 µM (active) in test [1]; 14.8 µM (active) in test [2]; 16.6 µM (active) in [3]; 14.8 µM (active) in test [7]; 16.6 µM (active) in test [8]; 20.9 µM (active) in [10]. Further, the Potency in [11] was 20.9 µM (active); in [12], 20.9 µM (active); in test [13] it was 20.9 µM (active); in [14], 20.9 µM (active); in [20], 26.4 µM (active); in test [17] it was 16.6 µM (active). The Potency entry in test [5] was “inactive”.
Consider `CC#CCn1c(N2CCC[C@@H](N)C2)nc2c1c(=O)n(Cc1nc(C)c3ccccc3n1)c(=O)n2C`, for which the Potency entry in test [1], in [2], in test [3], in [5], in test [12] and in [14] was “inactive” throughout. Also, the Potency result in test [16] and in test [17] was “inactive” each time. The Potency in test [9] is 3.72 µM (active).
Regarding `N#CC1(c2ccc(NC(=O)c3cccnc3NCc3ccncc3)cc2)CCCC1`, the Potency result in test [1], in [2], in [3], in [5], in test [6] and in test [7] was “inactive” each time. Also, the Potency result in [10], in test [12] and in test [18] was “inactive” each time. The Potency in [8] was 18.7 µM (active); in test [14] it was 0.469 µM (active).
In the case of `Cc1ccc(C(=O)Nc2cccc(C(F)(F)F)c2)cc1Nc1nc(-c2cccnc2)nc2c1cnn2C`, the Potency entry in test [1], in [2], in [3], in test [7], in [12] and in [14] was “inactive” in each case. Besides, the Potency result in [20] was “inactive”. The Potency was 13.2 µM (active) in test [5]; 11.8 µM (active) in [8]; 18.7 µM (active) in test [9]; 14.8 µM (active) in test [10]; 13.2 µM (active) in [11]; 13.2 µM (active) in test [13]. The Potency is 8.33 µM (active) in [15], 13.2 µM (active) in [16], 16.6 µM (active) in test [19] and 14.8 µM (active) in [18].
